According to PMC7819943, “Rice protein-binding microarrays: a tool to detect cis-acting elements near promoter regions in rice”:
Whole data set: some 68,000 sequences, median “fluorescence intensity (a.u.)” near 9,100, cut for the highest 2% near 16,000. Many of the other results were omitted from the sample, so the highest values are more common in it than they were.

These sequences were tested against OsWRKY34 (Oryza sativa, UniProt Q0JBA9 1-250) (assay: protein-binding microarray (RPBM); PBS, 2% BSA, 51.3 ng/ul salmon testes DNA, 50 uM zinc acetate, 200 nM TF, 25 C, 1 h; high values mean tight binding). Details: protein: recombinant; tags: N-terminal polyhistidine and DsRed monomer fusion (pET32a); label: CyDye5-dUTP incorporated in the synthesized complementary strand; 3' TTTTT single-stranded linker to array surface; dsDNA, one strand shown.
OsWRKY34, sequence (Q0JBA9 entry or part of it): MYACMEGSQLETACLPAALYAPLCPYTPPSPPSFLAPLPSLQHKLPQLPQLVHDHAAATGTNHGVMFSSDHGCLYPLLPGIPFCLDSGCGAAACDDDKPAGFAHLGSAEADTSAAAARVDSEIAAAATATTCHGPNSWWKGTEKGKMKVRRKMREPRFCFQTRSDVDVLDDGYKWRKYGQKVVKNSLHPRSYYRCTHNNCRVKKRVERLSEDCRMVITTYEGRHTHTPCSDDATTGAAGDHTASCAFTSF
How it was run: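 Binding signal is defined as the fluorescence intensity of each feature in arbitrary units, read on an Axon 4000B scanner. Transcription factors with N-terminal polyhistidine and DsRed fusions came from E. coli BL21-CodonPlus and were purified on Ni–NTA. They were incubated at 200 nM for 1 h at 25 °C on a custom Agilent array that had been made double-stranded with Cy5-dUTP, with 50 µM zinc acetate present, and the array was washed.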

Sequence	binding signal
CAAATGGCCCACCTGTCCTAGCTTGGCCCGGCCCGGGCACCGGAGTCACCTAGTGCAG	8680 fluorescence intensity (a.u.)
CCGCCACATGCTGCTGCCGCCCCAGCCGTCGGCTGCTTCTCGGAGTCACCTAGTGCAG	8560 fluorescence intensity (a.u.)
AGAAAGCCCATTTTGCCCTTTGTGCTTCAGAACATCGAGCCGGAGTCACCTAGTGCAG	8020 fluorescence intensity (a.u.)
ATTTCGGATTTGTATGTATTGTGTTTTTTTAAAAAAAATTCGGAGTCACCTAGTGCAG	9880 fluorescence intensity (a.u.)
CGAGTCTTTTGTGCGGGTGGTTGGGGCGTGGGCGGTGGCGCGGAGTCACCTAGTGCAG	23100 fluorescence intensity (a.u.)
TCCACAACTGATTTTATTCCGACTTGTTTTTTTTTCTTTTCGGAGTCACCTAGTGCAG	10800 fluorescence intensity (a.u.)
ACCCCGACCATCTCCCACCATCGGAGGAGACGCTCAAACTCGGAGTCACCTAGTGCAG	8340 fluorescence intensity (a.u.)
GATTTGATGGATTTGTTGAGAGATATGCTTCTTAAGCCAACGGAGTCACCTAGTGCAG	8300 fluorescence intensity (a.u.)
GCTAAATACCAGCGAAGCAGTCGCCCGCGCAAACGCGCGCCGGAGTCACCTAGTGCAG	8220 fluorescence intensity (a.u.)
TTCGAAATGTTTAACGCCGTTGACTTTTTATCATATGTTTCGGAGTCACCTAGTGCAG	35500 fluorescence intensity (a.u.)
TCTTACTTGCATGTGAACACCTCTTTGTCGGTTTTTCCATCGGAGTCACCTAGTGCAG	10400 fluorescence intensity (a.u.)
TTGTGTGTTCTTCCATCTGGCAATGGCATCTGCAGCAGCACGGAGTCACCTAGTGCAG	9530 fluorescence intensity (a.u.)
TCCTCCTTTCTCGCTCTCGCTCTGTCCGATCGGAGCCATGCGGAGTCACCTAGTGCAG	8490 fluorescence intensity (a.u.)
TATCTTATCAGGTCTCGTCTTCTTTAATCCAACCCTTGTTCGGAGTCACCTAGTGCAG	8680 fluorescence intensity (a.u.)
TTTCAAAATATTTGACACCGTTGACTTTTTAACACATGTTCGGAGTCACCTAGTGCAG	17900 fluorescence intensity (a.u.)
TTTCCGCCGCGGCGAGGAGGAGGAGGAGGAGGAGGGGCGACGGAGTCACCTAGTGCAG	9980 fluorescence intensity (a.u.)
GCATTGGTTGGTGGTTTGGTGACGGCTTCGTTGTAGGCCTCGGAGTCACCTAGTGCAG	9760 fluorescence intensity (a.u.)
GCGGGCTGTTTTTTTCTTGCGGTTTGGTTTGGGATTTCTGCGGAGTCACCTAGTGCAG	17400 fluorescence intensity (a.u.)
AATAAGACGAAAAGTCAAACGTTTGTCAAAAAGTCAACGGCGGAGTCACCTAGTGCAG	8290 fluorescence intensity (a.u.)
GCTATCGCCGGTTTCGTCATCAATAATCTTCTCTGCCTCTCGGAGTCACCTAGTGCAG	8820 fluorescence intensity (a.u.)
GTTTTTGTGCTTGGTGGTGGTGGTGGGTGATTTGCAGGGGCGGAGTCACCTAGTGCAG	31700 fluorescence intensity (a.u.)

Sequence	binding signal
AATATTTTTTTGAGGTTTTTTGTTGCGTTTAAAATTCAAACGGAGTCACCTAGTGCAG	8110 fluorescence intensity (a.u.)
TGCGCCATCTTTTGTCGTCCCGAGGGGATGGGCGGGGTTGCGGAGTCACCTAGTGCAG	16400 fluorescence intensity (a.u.)
GGTCGCCGGATCGCGGGAGGGAGGGAGGGAGGGAGGGAGGCGGAGTCACCTAGTGCAG	14100 fluorescence intensity (a.u.)
TCGAAATGTTTGACACCGTTGACTTTTTAGCATATGTTTGCGGAGTCACCTAGTGCAG	33700 fluorescence intensity (a.u.)
TCCATCCCGGCCCGGCACTGCACACACGCGCGTAGTACCACGGAGTCACCTAGTGCAG	8130 fluorescence intensity (a.u.)
CAGCACCAACGTTCTCTTCGGCCGATTCGGCGATTGCATCCGGAGTCACCTAGTGCAG	8930 fluorescence intensity (a.u.)
CCTCTTGCTATGTGCTGCTCTTCCTTGTTCTTCTTGCCTACGGAGTCACCTAGTGCAG	10800 fluorescence intensity (a.u.)
GTGGGGCCCACCTGTCGGGGCGGTTGATGGGCTCTTCTAGCGGAGTCACCTAGTGCAG	8370 fluorescence intensity (a.u.)
AGATAGTGGTGGTGGTCTGTGCATCGTTGACTTGATCATGCGGAGTCACCTAGTGCAG	10900 fluorescence intensity (a.u.)
AGGCCTCCACGGCTCCACCTCCTTCCGCTTTCGCCTATCCCGGAGTCACCTAGTGCAG	10000 fluorescence intensity (a.u.)
GGTTGCTCAGTTGCCGACACATTTCTGCAGACCCATTTTGCGGAGTCACCTAGTGCAG	8080 fluorescence intensity (a.u.)
TCTCTTTCTCTCGCTTTCTTTTTGCATAGTTTTCTTCATGCGGAGTCACCTAGTGCAG	8700 fluorescence intensity (a.u.)
TGTTTTGTGGGGAGGGGTGTACATATACAACTTAGTACTCCGGAGTCACCTAGTGCAG	20300 fluorescence intensity (a.u.)
CTTTTATTTAACGGATGTTTCACCATGGTCTTTACTGTAGCGGAGTCACCTAGTGCAG	9320 fluorescence intensity (a.u.)
TTCGAAATATTTGACACCGTTGACTTTTTAGCACATGTTTCGGAGTCACCTAGTGCAG	30000 fluorescence intensity (a.u.)
TTTTCTTTTTCAATGTATGATTCTGTTGACTTTTCAGATACGGAGTCACCTAGTGCAG	11600 fluorescence intensity (a.u.)
TGCACTAGTATGTATGACGTTGACTGTTTTTTTAAGGACGCGGAGTCACCTAGTGCAG	10200 fluorescence intensity (a.u.)
AAGGTGGTGGGGCAGGTGGAGCGGGTGGTCGGGGCGACGCCGGAGTCACCTAGTGCAG	11300 fluorescence intensity (a.u.)
CCTCTCCTAGGTTAAGTTTTTTTGGGGCGAAGGGAGTATTCGGAGTCACCTAGTGCAG	8120 fluorescence intensity (a.u.)
TAGGTGTGGTGTGTGGAGAAGCGGTGGACCGACCGACGACCGGAGTCACCTAGTGCAG	8450 fluorescence intensity (a.u.)
CCACCACGGACTCCGCCGCCGCTCCCGCCACCGCCACATCCGGAGTCACCTAGTGCAG	10600 fluorescence intensity (a.u.)

Sequence	binding signal
TTCTCTGTTTCTTCTGCCTTCACCACCTGCTCCACATTTTCGGAGTCACCTAGTGCAG	10900 fluorescence intensity (a.u.)
TCCATCATCGTCGTCTCTGTGTGTGTCTGTGTGTGTGTGTCGGAGTCACCTAGTGCAG	17900 fluorescence intensity (a.u.)
GCGGGCGGAGGAGCTCGGGCGTGGGCGGGGAGGGCGGATCCGGAGTCACCTAGTGCAG	20800 fluorescence intensity (a.u.)
AGGTCGACGTGTATATGTTCGTCTTTCATATCTCTGCTCTCGGAGTCACCTAGTGCAG	9640 fluorescence intensity (a.u.)
TCTTCGTATAAAAAGTATGACGCCGTTGACTTTTCATATACGGAGTCACCTAGTGCAG	14500 fluorescence intensity (a.u.)
GCACGCATGCAGTTCCTTGACCAATTCTCACATCAACCACCGGAGTCACCTAGTGCAG	9100 fluorescence intensity (a.u.)
AAGGATATAAGGGTGGTTGAGGGGTAGAATAGGAAGAAATCGGAGTCACCTAGTGCAG	9360 fluorescence intensity (a.u.)
ACCTGACGGCCCAACCAGGCGACCGCTCTCTCCGTTTTCCCGGAGTCACCTAGTGCAG	8070 fluorescence intensity (a.u.)
TATTAAATCATTTAATTTTAGCTATTGTTTTTTATTTATTCGGAGTCACCTAGTGCAG	9250 fluorescence intensity (a.u.)
TATTGTTTAGTTGGGAAAAAAATTTGGGGTTGGTTGTCACCGGAGTCACCTAGTGCAG	10400 fluorescence intensity (a.u.)
ATTTGTCATTTTTTCTATGTGTATATGTTGTATTTTGAGCCGGAGTCACCTAGTGCAG	8430 fluorescence intensity (a.u.)
ACCTCGGAAAGTACGGGGTTCTCGTCGGCTGGGTGGGTGTCGGAGTCACCTAGTGCAG	11500 fluorescence intensity (a.u.)
ATTTGATACTTCTCTCGCCTTTCTTTATTATTCTCCCGCTCGGAGTCACCTAGTGCAG	8420 fluorescence intensity (a.u.)
GATAGGGTTAGCAGGGTGGGAAAATATATTTATTATAGTTCGGAGTCACCTAGTGCAG	18700 fluorescence intensity (a.u.)
ACGCCATTGACTTTTTAGCAGATGTTTGACCGTTCGTTTTCGGAGTCACCTAGTGCAG	20700 fluorescence intensity (a.u.)
CGCCGCTGCCGTTGACCGTGTTCCGGCACTTCTTCACGACCGGAGTCACCTAGTGCAG	17400 fluorescence intensity (a.u.)
TCTTTTACACTTCATTTATTTTTTCATGCACCAAGGCTTACGGAGTCACCTAGTGCAG	9810 fluorescence intensity (a.u.)
ATTTTTTTTCTAGTCAAACTTTGTTAAGTTTGACCAAAATCGGAGTCACCTAGTGCAG	9790 fluorescence intensity (a.u.)
GTGCATGTGTAGGGAGGGCACAATGGAGGGGTGTTTTTTTCGGAGTCACCTAGTGCAG	15000 fluorescence intensity (a.u.)
TTTCCTCATTTATTCACCTGTCACACCATCTTTCATCATACGGAGTCACCTAGTGCAG	9590 fluorescence intensity (a.u.)
